Compounds without any hit were thinned out: in the full panel of roughly 83,000, 20% have a hit.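 The endpoint reported here, percent growth, reads 100 for growth as untreated, 0 for no net growth and -100 for all cells dead.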 The source made the active and inactive calls. The calls were made as follows: active = growth percent below 10; inactive = the rest.
Test system: OVCAR-3 ovarian
Experiment: NCI-60 one-dose screen, 48 h (100 = growth as untreated, 0 = no growth, -100 = all killed)
Conditions: 10 µM unless noted

| Structure (SMILES) | growth |
| --- | --- |
| CC(NC(=O)Oc1cccc2ccccc12)c1ccccc1 (configuration not stated) | 103% (inactive) |
| OC(c1cc(-c2cccc(Cl)c2)nc2ccccc12)C1CCCCN1 (configuration not stated) | -13.1% (active) |
| O=C(Nc1ccccc1OC(=O)c1ccccc1)c1ccccc1 | 77.7% (inactive) |
| Cc1ccccc1NC(=O)NC(CC(N)=O)c1ccc2c(c1)nc(-c1cccc(Oc3ccc(C(C)(C)C)cc3)c1)n2CCCN1CCCCC1C (configuration not stated) | 53.2% (inactive) |
| O=C(C(=O)c1cc(Br)ccc1O)c1cc(Br)ccc1O | 15.9% (inactive) |
| Fc1ccccc1C1c2ccccc2-c2nccn21 (configuration not stated) | 96.7% (inactive) |
| COc1cc(/C=C\C(C)=N\Nc2ccccc2)ccc1O | 89.2% (inactive) |
| COc1cc(/C=N/NC(=O)c2ccc(C(F)(F)F)nc2Nc2ccc(Cl)cc2C)ccc1O | 30.4% (inactive) |
| O=Cc1ccccc1C(=O)O | 102% (inactive) |
| COc1cc(NC(=O)NCc2ccco2)ccc1-c1ccc(NC(=O)NCc2ccco2)cc1OC | 74% (inactive) |
| COc1cccc(/C=N/Nc2nc3ccccc3s2)c1OC | 98.3% (inactive) |
| O=C(N/N=C/c1ccc(Cl)cc1Cl)c1ccccc1Nc1cccc(C(F)(F)F)c1 | 53.3% (inactive) |
| COc1ccc(NS(=O)(=O)N2CCCCC2)cc1 | 107% (inactive) |
| O=c1c2ccccc2c2nccn2c2cc(Cl)ccc12 | 99.1% (inactive) |
| COc1ccc(-c2ccc(O)c(C(=O)/C=C/c3cc(OC)c(OC)c(OC)c3)c2)cc1 | 93.7% (inactive) |
| Cc1cc(=O)oc2cc(OCCn3c(C)nn(-c4ccc(Cl)cc4)c3=O)ccc12 | 14.8% (inactive) |
| O=C1C=CC(=O)N1c1ccccn1 | 119% (inactive) |
| CCN(CC)c1ccc(N=C2C=CC(=O)C=C2NC(C)=O)cc1 | 74.2% (inactive) |
| CC1CN(C2CCCCC2)C(=O)NC1=O (configuration not stated) | 111% (inactive) |
| COc1ccc2cc(C3=CC(=O)CCC3)ccc2c1 | 106% (inactive) |
| COc1ccc(Cl)cc1Nc1nc(C(F)(F)F)ccc1C(=O)N/N=C/c1c(Cl)cccc1Cl | -2.74% (active) |

Test system: HS 578T breast
Experiment: as above
Conditions: 10 µM unless noted

| Structure (SMILES) | growth |
| --- | --- |
| COc1ccc2c(c1)CC[C@@H]1[C@@H]2CC[C@]2(C)[C@@H](O)C(=O)C[C@@H]12 | 100% (inactive) |
| C[C@@H]1CN(c2nc3c(cc2F)c(=O)c(C(=O)O)cn3C(C)(C)C)C[C@H](C)N1 | 67.2% (inactive) |
| NS(=O)(=O)c1ccc(-n2ncc3c(NC4CCCCC4)ncnc32)cc1 | 98.8% (inactive) |
| CCOC(=O)C1=CCC(n2cc(C)c(=O)[nH]c2=O)O1 (configuration not stated) | 104% (inactive) |
| O=CNc1ccc2c(c1)Cc1cc([N+](=O)[O-])ccc1-2 | 40.1% (inactive) |
| CC(=O)[C@H]1CC[C@H]2[C@@H]3C[C@H](C)C4=CC(=O)CC[C@]4(C)[C@H]3C(=O)C[C@]12C | 103% (inactive) |
| Cc1ccc(C(=O)Cc2ccccc2)c(O)c1 | 107% (inactive) |
| Oc1ccc(/C=N/Nc2nc3ccccc3s2)c(O)c1 | 49.2% (inactive) |
| O=C(CC(C(=O)c1ccccc1)N1CCN(Cc2ccccc2)CC1)c1ccccc1 (configuration not stated) | 92.5% (inactive) |
| CC(NC(N)=S)c1ccccc1 (configuration not stated) | 98.9% (inactive) |
| C[C@]12CCC(=O)C=C1CC[C@H]1[C@@H]3C[C@@H](O)[C@](O)(C(=O)CO)[C@@]3(C)C[C@H](O)[C@@]12F | 115% (inactive) |
| O=C(Nc1ccc2c(c1)C(=O)c1ccccc1-2)c1ccccc1 | 90.6% (inactive) |
| CCN(Cc1cccc(S(=O)(=O)[O-])c1)c1ccc(C(=C2C=CC(=[N+](CC)Cc3cccc(S(=O)(=O)O)c3)C=C2)c2ccccc2S(=O)(=O)O)cc1 | 106% (inactive) |
| CC(NC(=O)Oc1cccc2ccccc12)c1ccccc1 (configuration not stated) | 107% (inactive) |
| OC(c1cc(-c2cccc(Cl)c2)nc2ccccc12)C1CCCCN1 (configuration not stated) | 34.9% (inactive) |
| O=C(Nc1ccccc1OC(=O)c1ccccc1)c1ccccc1 | 101% (inactive) |
| Cc1ccccc1NC(=O)NC(CC(N)=O)c1ccc2c(c1)nc(-c1cccc(Oc3ccc(C(C)(C)C)cc3)c1)n2CCCN1CCCCC1C (configuration not stated) | 6.75% (active) |
| Fc1ccccc1C1c2ccccc2-c2nccn21 (configuration not stated) | 98.8% (inactive) |
| COc1cc(/C=C\C(C)=N\Nc2ccccc2)ccc1O | 92.1% (inactive) |
| COc1cc(/C=N/NC(=O)c2ccc(C(F)(F)F)nc2Nc2ccc(Cl)cc2C)ccc1O | -15.1% (active) |
| O=Cc1ccccc1C(=O)O | 100% (inactive) |

From PubChem BioAssay (NCI)
